Assay results taken from PubChem BioAssay AID920 (The Scripps Research Institute Molecular Screening Center, 2007).
Among all 200,000 compounds or so, about 700 (0.35%) were called active.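 How the source made its calls: active means inhibition above a set limit, the mean inhibition across all tested compounds plus 3 SD (cut at about 34% in these data); inactive means the rest.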 Shown is part of a subset that was picked to be rich in actives.

test: STAT1 signaling inhibitors, primary screen, cell-based, HTS, luciferase reporter (AID 920); settings: NIH 3T3 STAT1-luciferase reporter, IFN-gamma, luminescence; at 5.5 µM; hits give high values;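 further: 0% = IFN-gamma with DMSO and 100% = IFN-gamma with 300 µM nifuroxazide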

inhibition, inactive:
CCOC(=O)C1C(c2ccc(Cl)cc2)NC(=S)NC1(O)C(F)(F)F (stereo not drawn) 10.5%
C/C(=N/OC(=O)c1cccc(C(F)(F)F)c1)c1cnccn1 -6.55%
Cn1c(N)c(C(=O)COC(=O)/C=C/c2ccc(OC(F)F)cc2)c(=O)n(C)c1=O 5.58%
COCCn1c(C)cc(C2=NNC(=Nc3ccc(F)cc3)SC2)c1C -36.4%
Cc1noc(C)c1CCC(=O)O 3.78%
CCc1ccc(-c2nn(-c3ccccc3)cc2CSC(=N)N)cc1 -3.6%
COc1ccc(CCNC(=O)COC(=O)/C=C/c2cccs2)cc1OC 9.78%
Cc1cc(Cl)ccc1OCCCC(=O)NCc1ccncc1 -1.56%
CC(=O)N1N=C(c2ccccc2)OC1c1cccnc1 (stereo not drawn) -12.4%
CCn1c(/C=N/NC(=O)c2ccc(OC)cc2)nc2ccccc21 1.5%
Cc1ccc(C(C)(C)C)c(OCCCCN2CCCC2)c1 9.92%
C=CCN1C(=O)C(Cc2ccc(OCC)cc2)SC1=Nc1ccc(C(=O)O)cc1 (stereo not drawn) 11.1%
O=C(Nc1cccc([N+](=O)[O-])c1)Nc1ccc(Cl)cn1 -18.6%
COCCNC(=S)N1CCC(NC(=O)C23CC4CC(CC(C4)C2)C3)CC1 -0.94%
CSC(=S)N/N=C/c1c[nH]c2ccccc12 -6.4%
CC(CC(=O)O)CC(=O)NNC(=O)c1cccc(Br)c1 (stereo not drawn) -8.27%
O=C1C2C3C=CC(C4CC34)C2C(=O)N1c1nccs1 (stereo not drawn) 3.92%
Cn1cccc1/C=C1\SC(=S)N(NC(=O)c2ccc(Cl)cc2)C1=O -4.58%
Cc1cc(C2=NNC(=Nc3ccc(S(=O)(=O)N4CCOCC4)cc3)SC2)c(C)n1CC1CCCO1 (stereo not drawn) -1.28%
Cc1nnc(CN(C)Cc2cn[nH]c2-c2ccc(-c3ccccc3)cc2)o1 -18.1%
COc1cccc(-c2nn(-c3ccccc3)cc2/C=C(\C#N)C(=O)NCCCn2ccnc2)c1 -6.77%
COc1ccc2c(CC(=O)OCC(=O)Nc3ccccc3[N+](=O)[O-])coc2c1 0.3%
COc1ccc(OCc2cccc(C(=O)N3CCCC3)c2)cc1 17.5%
Cc1cc(N2CCN(Cc3ccc4c(c3)OCO4)CC2)n2ncnc2n1 6.31%
CC(=O)NC(Cc1ccc(F)c(F)c1)C(=O)NC1CCN(c2nnnn2-c2ccccc2)CC1 (stereo not drawn) 5.49%
CCOc1c(Cl)cc(/C=N/O)cc1OC 5.54%
COC(=O)C1=C(C)N(C(C)c2ccccc2)C(=O)/C1=C\c1ccco1 (stereo not drawn) 6.65%
CCc1cc(CNC(=O)CC2C(=O)NCCN2CC2CCCCC2)on1 (stereo not drawn) 6.89%
Clc1cccc(-c2nc(NCC3CCCO3)c3ccccc3n2)c1 (stereo not drawn) -0.29%
Cc1cc(C)n(CCNC(=O)CC2C(=O)NCCN2Cc2ccc(C)o2)n1 (stereo not drawn) 4.76%
Cc1noc(C)c1COc1cccc(C(=O)Nc2cccnc2)c1 2.53%
Cc1ccccc1-n1cc(CNC(=O)CC2C(=O)NCCN2C/C=C/c2ccccc2)cn1 (stereo not drawn) -1.08%
O=C(CC(=O)Nc1ccc(Cl)c(Cl)c1)N/N=C/c1ccc(O)cc1 6.41%
CCc1[nH]nc(C(=O)N2CCCC(CNS(=O)(=O)c3cccs3)C2)c1C (stereo not drawn) 0.5%
COc1ccc2nc(Nc3nc4cc5c(cc4s3)OCCO5)sc2c1 -15.9%
CCCCn1c(O)c(N=NC(=O)Cn2c(C(F)(F)F)nc3ccccc32)c2ccccc21 -1.73%
O=C(CSc1nc2ccc([N+](=O)[O-])cc2[nH]1)c1ccc(Cl)cc1 -9.84%
COc1cc2c(cc1O)[C@H](Cc1ccc(Oc3cc(C[C@@H]4NCCc5cc(OC)c(O)cc54)ccc3O)cc1)NCC2 5.62%
CCOC(=O)CN/C=C(\C#N)c1ccc(F)cc1 1.52%
COc1ccccc1C(=O)NNC(=O)c1ccc(NC(=O)c2ccccc2)cc1 3.37%

inhibition, active:
COc1ccc(-c2nc(-c3ccccc3)no2)c(OC)c1 60.8%
Cc1ccc(C2=Nc3c(ccc4ccccc34)C(c3ccncc3)=NN2)cc1 66.7%
Cc1ccsc1C(=O)OCC(=O)c1cc(C)n(CC2CCCO2)c1C (stereo not drawn) 77.5%
CCOc1cc(C)c(Cl)cc1S(=O)(=O)n1nnc2ccccc21 42.2%
Fc1ccc2[nH]c3c(N4CCN(Cc5ccc6c(c5)OCO6)CC4)ncnc3c2c1 45.1%
CCOC(=O)C(=CNc1cccc(C)n1)C(=O)OCC 43.5%
CN(Cc1cccnc1)C(=O)c1cc(COc2ccc3ncccc3c2)on1 34.3%
O=C(CCl)N(Cc1cccc([N+](=O)[O-])c1)c1cccc(Cl)c1 60.4%
